Measured values as given in PubChem BioAssay AID1671202 (University of Kansas High Throughput Screening Laboratory, 2021).
Where “and” joins values, the source holds several entries; their conditions need not be identical. Identical values can stand only once. Hit rate of the full screen: of about 190,000 compounds, about 6,900 (3.6%) were called active. For the sample, actives were picked, then their nearest neighbours and some compounds at random. A number with no mark means an inactive call. No stated cut-off is given here; in the data, active means inhibition above about 50%; inactive means the rest.

target: Huntingtin (Homo sapiens) (UniProt P42858); experiment: mutant huntingtin-calmodulin interaction inhibitors – biochemical, AlphaScreen, primary screen (AID 1671202); details: AlphaScreen His-mHTT/GST-CaM binding, luminescence; at 15 µM; hits give high values;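 further: 0% = both proteins with DMSO and 100% = one protein alone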
Sequence (P42858 whole entry, looked up, stated change not applied): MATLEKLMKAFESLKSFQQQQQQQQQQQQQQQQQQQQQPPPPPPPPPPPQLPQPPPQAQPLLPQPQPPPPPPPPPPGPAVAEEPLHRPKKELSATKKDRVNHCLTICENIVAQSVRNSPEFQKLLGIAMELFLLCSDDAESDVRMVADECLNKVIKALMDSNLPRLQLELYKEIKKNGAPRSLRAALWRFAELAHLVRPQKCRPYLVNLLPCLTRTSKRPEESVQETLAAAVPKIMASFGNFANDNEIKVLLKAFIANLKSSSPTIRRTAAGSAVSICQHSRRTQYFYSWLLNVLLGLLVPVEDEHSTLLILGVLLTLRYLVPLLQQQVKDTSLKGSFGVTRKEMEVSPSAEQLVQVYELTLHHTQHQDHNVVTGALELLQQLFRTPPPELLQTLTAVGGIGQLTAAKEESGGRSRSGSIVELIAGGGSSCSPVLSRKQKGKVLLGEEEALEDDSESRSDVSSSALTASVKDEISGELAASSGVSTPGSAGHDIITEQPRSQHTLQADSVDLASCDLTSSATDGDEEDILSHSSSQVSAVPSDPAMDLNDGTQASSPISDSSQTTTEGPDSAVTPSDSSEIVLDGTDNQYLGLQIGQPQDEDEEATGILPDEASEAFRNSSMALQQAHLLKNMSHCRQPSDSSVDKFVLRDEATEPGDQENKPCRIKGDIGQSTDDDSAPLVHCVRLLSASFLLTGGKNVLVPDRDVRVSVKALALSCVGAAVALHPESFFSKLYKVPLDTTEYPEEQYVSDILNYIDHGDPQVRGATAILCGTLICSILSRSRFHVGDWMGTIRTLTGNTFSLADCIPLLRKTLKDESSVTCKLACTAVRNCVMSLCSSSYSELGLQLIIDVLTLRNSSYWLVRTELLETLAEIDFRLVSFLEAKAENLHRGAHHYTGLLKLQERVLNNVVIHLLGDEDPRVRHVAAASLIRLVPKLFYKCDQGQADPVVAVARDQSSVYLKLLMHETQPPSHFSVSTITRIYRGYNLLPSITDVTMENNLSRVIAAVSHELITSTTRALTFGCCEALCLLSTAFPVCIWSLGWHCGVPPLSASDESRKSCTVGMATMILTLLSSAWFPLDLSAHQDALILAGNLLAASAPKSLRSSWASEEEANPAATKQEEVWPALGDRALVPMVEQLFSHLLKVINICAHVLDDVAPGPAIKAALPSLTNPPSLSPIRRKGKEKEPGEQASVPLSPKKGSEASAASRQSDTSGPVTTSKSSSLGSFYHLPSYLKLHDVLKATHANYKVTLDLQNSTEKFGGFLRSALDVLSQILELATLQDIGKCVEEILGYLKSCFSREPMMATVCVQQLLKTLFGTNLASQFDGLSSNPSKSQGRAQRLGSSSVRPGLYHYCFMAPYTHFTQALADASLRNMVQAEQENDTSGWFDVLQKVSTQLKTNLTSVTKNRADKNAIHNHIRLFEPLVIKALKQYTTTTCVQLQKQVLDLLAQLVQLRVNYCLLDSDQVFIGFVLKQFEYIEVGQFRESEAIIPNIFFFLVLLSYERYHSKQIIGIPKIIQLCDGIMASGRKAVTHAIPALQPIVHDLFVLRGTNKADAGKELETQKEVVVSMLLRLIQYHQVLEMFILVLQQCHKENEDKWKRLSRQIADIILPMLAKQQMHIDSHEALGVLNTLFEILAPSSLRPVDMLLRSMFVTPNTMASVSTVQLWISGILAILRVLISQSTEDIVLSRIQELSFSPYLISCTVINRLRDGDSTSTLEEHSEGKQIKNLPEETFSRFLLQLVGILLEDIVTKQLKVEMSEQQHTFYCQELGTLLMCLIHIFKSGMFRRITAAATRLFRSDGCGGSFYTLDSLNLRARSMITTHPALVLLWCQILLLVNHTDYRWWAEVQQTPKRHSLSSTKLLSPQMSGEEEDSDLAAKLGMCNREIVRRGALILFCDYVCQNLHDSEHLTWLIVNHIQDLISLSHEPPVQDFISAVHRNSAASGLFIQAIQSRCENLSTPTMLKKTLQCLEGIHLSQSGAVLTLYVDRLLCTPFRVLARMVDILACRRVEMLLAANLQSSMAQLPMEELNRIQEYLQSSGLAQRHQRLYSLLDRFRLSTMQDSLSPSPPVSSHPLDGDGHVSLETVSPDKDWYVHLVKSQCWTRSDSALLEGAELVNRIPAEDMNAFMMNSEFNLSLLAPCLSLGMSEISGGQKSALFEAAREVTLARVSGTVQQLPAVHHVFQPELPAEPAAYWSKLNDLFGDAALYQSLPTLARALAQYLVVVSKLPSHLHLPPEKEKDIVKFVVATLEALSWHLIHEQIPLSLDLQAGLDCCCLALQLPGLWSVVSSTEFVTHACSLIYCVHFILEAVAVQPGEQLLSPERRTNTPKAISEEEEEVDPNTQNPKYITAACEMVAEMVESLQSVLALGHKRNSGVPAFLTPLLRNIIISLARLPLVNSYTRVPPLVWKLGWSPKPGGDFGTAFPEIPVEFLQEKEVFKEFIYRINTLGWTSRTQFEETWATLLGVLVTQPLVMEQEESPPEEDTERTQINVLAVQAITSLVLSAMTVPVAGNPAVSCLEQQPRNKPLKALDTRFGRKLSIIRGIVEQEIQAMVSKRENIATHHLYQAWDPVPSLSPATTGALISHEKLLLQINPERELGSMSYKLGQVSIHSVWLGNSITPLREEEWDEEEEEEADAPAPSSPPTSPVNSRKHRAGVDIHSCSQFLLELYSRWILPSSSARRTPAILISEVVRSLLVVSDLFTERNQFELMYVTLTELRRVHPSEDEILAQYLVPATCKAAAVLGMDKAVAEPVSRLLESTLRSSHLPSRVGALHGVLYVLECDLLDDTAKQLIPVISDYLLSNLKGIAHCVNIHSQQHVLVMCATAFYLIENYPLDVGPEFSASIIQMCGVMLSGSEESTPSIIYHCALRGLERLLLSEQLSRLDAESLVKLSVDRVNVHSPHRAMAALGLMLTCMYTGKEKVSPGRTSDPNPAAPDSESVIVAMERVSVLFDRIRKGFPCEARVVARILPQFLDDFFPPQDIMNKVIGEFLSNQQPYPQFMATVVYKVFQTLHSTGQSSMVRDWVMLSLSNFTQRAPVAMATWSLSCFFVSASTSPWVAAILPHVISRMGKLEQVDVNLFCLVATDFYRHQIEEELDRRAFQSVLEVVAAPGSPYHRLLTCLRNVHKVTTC

| SMILES | inhibition |
| --- | --- |
| O=[N+]([O-])c1cccc(C(Cl)Cl)c1 | -5.2% |
| Nc1ccc(-c2ccc(N)c(N)c2)cc1N | 92.1% (active) |
| CCCCS(=O)(=O)N1CCC2(C1)C(=O)N(C)c1ccc(OC)cc12 (stereo not given) | 12.5% |
| CCN(CC)CCNc1ccc([N+](=O)[O-])c2cccnc12 | -2.5% and 9% |
| CCCn1c(=O)cc(C)c2ccc(OCC(=O)N3CCN(C)CC3)cc21 | -3.5% |
| CC(C)(CNc1ccc([N+](=O)[O-])c2cccnc12)CNS(=O)(=O)c1ccc(Cl)cc1 | 54% (active) |
| CCN(CC)CC#CCOc1ccccc1 | -4.9% |
| CN1CCN(c2nnc(C(F)(F)F)s2)CC1 | -5% |
| Cc1csc(NC(=O)c2cccn(Cc3cccc([N+](=O)[O-])c3)c2=O)n1 | -9.9% |
| O=c1cccc2n1CC1CC2CN(Cc2cc(Cl)ccc2O)C1 (stereo not given) | 3.2% |
| CCOC(=O)c1ccc(NC(=O)c2cccn(Cc3ccc(C(F)(F)F)cc3)c2=O)cc1 | 83.3% (active) |
| CC(C)c1cc(=O)n2c(n1)SCC2CC(=O)N1CC2CC(C1)c1cccc(=O)n1C2 (stereo not given) | -1.2% |
| COc1ccc(CCC(=O)N2CCC3(C2)C(=O)N(C)c2ccc(OC)cc23)cc1 (stereo not given) | 6.74% |
| CC(C)CCNC(=O)CN1C(=O)C(C)N=C(c2ccccc2)c2ccccc21 (stereo not given) | 5% |
| O=C(Cc1c[nH]c2ccccc12)N1CCCN(C2CCN(Cc3ccc(F)cc3)C2=O)CC1 (stereo not given) | 44.9% |
| O=[N+]([O-])c1ccc(NCCNc2ccc([N+](=O)[O-])c3cccnc23)cc1 | 1.26% |
| COC(=O)c1ccc2[se]c(CC3CCCCC3)c(I)c2c1 | -13.6% |
| CC(=O)c1ccc(OC(NC(=O)Cc2ccccc2)C(Cl)(Cl)Cl)cc1 (stereo not given) | 50% (active) |
| Nc1ccc(Cc2ccc(N)c(Cl)c2)cc1Cl | 14.7% |
| CC(C)CCn1c(=O)c(C(=O)Nc2ccccn2)c(O)c2ccccc21 | -1% |
